Assay outcomes (PubChem)
MCF10A rerep = A quantitative high throughput screen for small molecules that induce DNA re-replication in MCF 10a normal breast cells | MCF 10A DNA re-replication, Hoechst nuclear intensity, 48 h | Potency, µM (titrated, usually from 46.1 µM), for inactives: at the top dose activity, positive = re-replication, hits mostly activators | 350,000 tested, 2.9% active | AID 624296, 2012; further: potency means the concentration at half of the fitted maximal effect; % of control where 0% means no effect; nearly all actives have a fitted effect of over 50% in size
KB-3-1 cytotox = qHTS assay for MDR1-selective chemotherapeutics: Primary screen using the parental adenocarcinoma cell KB-3-1; KB-3-1 viability, CellTiter-Glo ATP luminescence, 72 h; Potency, µM (top dose mostly 46.1 µM), usual class: cytotoxic; 400,000 tested, 1.4% active; further: potency means the concentration at half of the fitted maximal effect; on the % scale 0 is the no-effect control and ±100 the full control effect; nearly all actives have a fitted effect of over 60% in size
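Cytotoxicity in the drug-sensitive parental line KB-3-1 was scored as loss of CellTiter-Glo luminescence following 72 h incubation with compound. Values come from curve fitting of normalized concentration-response data.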
SW480 rereplic = A quantitative high throughput screen for small molecules that induce DNA re-replication in SW480 colon adenocarcinoma cells | 340,000 tested, 1.8% active | Potency, µM (highest dose often 46.1 µM), for inactives: top-dose re-replication activation, usual class: activators | SW480 DNA re-replication, Hoechst DNA content imaging, 48 h | AID 624297, 2012; further: potency means the concentration at half of the fitted maximal effect; % of control where 0% means no effect; nearly all actives have a fitted effect of over 55% in size
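250 cells/well; 23 nL cpd via pin tool; 48 hr, 37 C, 5% CO2; Hoechst 40 min; imager read of total nuclear intensity, ex 405/em 500-530 nm.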
KB-V1 MDR tox = qHTS assay for MDR1-selective chemotherapeutics: Primary screen using the drug-selected MDR subline cells KB-V1; KB-V1 MDR cells viability, CellTiter-Glo, 72 h; Potency, µM (doses to about 46.1 µM), hits mostly cytotoxic; 400,000 tested, 3.4% active; further: potency means the concentration at half of the fitted maximal effect; on the % scale 0 is the no-effect control and ±100 the full control effect; nearly all actives have a fitted effect of over 60% in size
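Cytotoxicity via CellTiter-Glo luminescence after 72 h compound exposure at 37 degrees C. Cells: drug-selected KB-V1 line, DMEM phenol-red free plus 10% FBS. Compounds tested at multiple concentrations; normalized data fitted to concentration-effect curves.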
S-ASM inh = Inhibitors of Secretory Acid Sphingomyelinase (S-ASM): qHTS; Sphingomyelin phosphodiesterase (Homo sapiens), P17405; placental ASM, HMU-PC fluorogenic substrate, 60 min; 340,000 tested, 0.006% active; Potency, µM (highest dose often 57.5 µM), for the others: at the top dose activity change, negative = inhibition, hits mostly inhibitors; further: potency means the concentration at half of the fitted maximal effect
Target sequence (P17405 47-631 limits assumed): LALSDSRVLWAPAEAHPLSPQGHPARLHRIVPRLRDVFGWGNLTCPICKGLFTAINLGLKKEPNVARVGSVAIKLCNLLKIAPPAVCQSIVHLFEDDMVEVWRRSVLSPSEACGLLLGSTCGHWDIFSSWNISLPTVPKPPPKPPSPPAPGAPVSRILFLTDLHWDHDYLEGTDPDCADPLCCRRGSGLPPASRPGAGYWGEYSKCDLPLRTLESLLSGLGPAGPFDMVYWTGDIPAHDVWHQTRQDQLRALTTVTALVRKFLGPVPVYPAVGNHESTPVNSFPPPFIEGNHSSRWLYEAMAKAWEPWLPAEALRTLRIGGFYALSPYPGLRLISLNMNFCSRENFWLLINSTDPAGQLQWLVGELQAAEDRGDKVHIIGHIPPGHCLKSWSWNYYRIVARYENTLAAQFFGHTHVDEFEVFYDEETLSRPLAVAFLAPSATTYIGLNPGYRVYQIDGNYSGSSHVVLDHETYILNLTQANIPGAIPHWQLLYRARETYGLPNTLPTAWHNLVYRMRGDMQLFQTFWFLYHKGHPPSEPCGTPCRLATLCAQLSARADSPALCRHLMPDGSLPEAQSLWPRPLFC
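Fluorescence read-out (Ex 386 nm, Em 447 nm) after stopping the reaction at pH 10. Enzyme: ASM from human placenta; substrate HMU-PC0, 9 uM final; 60 min, 37 °C. Compound preincubation 10 min, ambient temperature.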
Giardia kill = Small Molecules that selectively kill Giardia lamblia: qHTS; activity change, % at 7.66 µM, hits read low; AID 540267, 2011; Giardia lamblia trophozoite viability; 340,000 tested, 0.15% active; in the data active means activity change below about -80%; inconclusive means between about -30% and that limit;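 further: parasites exposed to compound for two days anaerobically before the ATP read; on the % scale 0 is the no-effect control and ±100 the full control effect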
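Giardia trophozoites, 100 cells per well, were exposed to compounds for 48 hrs at 37 deg C under anaerobic conditions; viability was then read as ATP content by bioluminescence after 15-30 min at room temperature.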
* hit, by the source's call. Shown are actives, neighbours in structure and some others; about 6.9% of the full set was active somewhere. Unless noted, the call rests on the fitted dose curve; in most records, active means well fitted curve in the direction sought with a large enough effect; inconclusive means small, poorly fitted or top-dose-only effect, or another doubt; inactive means no such curve, though single readings can be large; an effect the other way counts as inactive or inconclusive.

How did CCc1c(C)sc(NC(=O)c2cc(-c3cc(OC)ccc3OC)on2)c1C#N do in these assays?
MCF10A rerep: 2.6µM*; KB-3-1 cytotox: inactive; SW480 rereplic: -1%; KB-V1 MDR tox: inconclusive; S-ASM inh: 34%; Giardia kill: 12

What do the screens show for `O=C(c1ccc(S(=O)(=O)N2CCCCC2)cc1)N1CCN(Cc2ccc3c(c2)OCO3)CC1`?
MCF10A rerep: 12%; KB-3-1 cytotox: inconclusive; SW480 rereplic: -6%; KB-V1 MDR tox: 2.6µM*; S-ASM inh: -4%; Giardia kill: 1

How did Clc1ccc(CSc2nnc(-c3ccccn3)n2Cc2ccco2)c(Cl)c1 do in these assays?
MCF10A rerep: inconclusive; KB-3-1 cytotox: inconclusive; SW480 rereplic: 15%; KB-V1 MDR tox: 10µM*; S-ASM inh: -6%; Giardia kill: -7

How did Cc1ccc(CSc2nc(-c3ccc(C(C)(C)C)cc3)nc3cc(=O)[nH]n23)cc1 do in these assays?
KB-3-1 cytotox: inactive; KB-V1 MDR tox: inactive

Results for COC(=O)[C@@]1(Sc2ccc(C)cc2)CC(=O)N(C(=O)CCc2ccccc2)[C@@H]1c1ccccc1 ?
KB-3-1 cytotox: inactive; KB-V1 MDR tox: inactive

What do the screens show for `COc1ccccc1CN=c1c([N+](=O)[O-])nn(-c2ccc3c(c2)OCCO3)n1O`?
MCF10A rerep: 7%; KB-3-1 cytotox: inactive; SW480 rereplic: -6%; KB-V1 MDR tox: inactive; Giardia kill: -90*

Results for Nc1c(Cl)cc(/C=C2\C=Cc3ccccc32)cc1Cl ?
KB-3-1 cytotox: inactive; KB-V1 MDR tox: inactive

How did Cc1cc(NC(=O)CSc2nc3c(C)ccc(C)c3cc2C#N)no1 do in these assays?
MCF10A rerep: 0%; KB-3-1 cytotox: inactive; SW480 rereplic: 4%; KB-V1 MDR tox: inactive; S-ASM inh: 25%; Giardia kill: -9

What do the screens show for `COc1ccc(C(=O)c2cn(Cc3ccccc3F)c3ccc(F)cc3c2=O)cc1`?
KB-3-1 cytotox: inactive; KB-V1 MDR tox: inactive

What do the screens show for `COc1ccc(Cc2nnc(NC(=O)c3ccccc3)s2)cc1OC`?
MCF10A rerep: -1%; KB-3-1 cytotox: inactive; SW480 rereplic: -5%; KB-V1 MDR tox: inactive; S-ASM inh: -1%; Giardia kill: 13

What do the screens show for `C=CCOc1c(Cl)cc(C(=S)N2CCCC2)cc1OCC`?
MCF10A rerep: 12µM*; KB-3-1 cytotox: 6.5µM*; SW480 rereplic: inconclusive; KB-V1 MDR tox: 9.2µM*; S-ASM inh: -1%; Giardia kill: -21

What do the screens show for `COc1ccc(CCNC(=O)C(=O)NCC2CCCN2S(=O)(=O)c2ccccc2)cc1` (configuration not stated)?
MCF10A rerep: inconclusive; KB-3-1 cytotox: inactive; SW480 rereplic: 4.6µM*; KB-V1 MDR tox: inactive; S-ASM inh: 15%; Giardia kill: 12

How did O=C(NCCCN=C1NS(=O)(=O)c2ccccc21)c1ccc(S(=O)(=O)N2CCCCC2)cc1 do in these assays?
MCF10A rerep: 23µM*; KB-3-1 cytotox: 21µM*; SW480 rereplic: inconclusive; KB-V1 MDR tox: inactive; S-ASM inh: -1%; Giardia kill: -7

What do the screens show for `COC(=O)[C@@]12C[C@@H](CC(=O)NCC34CC5CC(CC(C5)C3)C4)C(=O)N(Cc3ccccc3)C1=CCC(C)(C)C2`?
KB-3-1 cytotox: inconclusive; KB-V1 MDR tox: 23µM*

Results for Cn1c(=O)c2c(nc(N3CCOCC3)n2Cc2ccccc2F)n(C)c1=O ?
KB-3-1 cytotox: inactive; KB-V1 MDR tox: inactive

Results for CCOc1ccc(C(CCc2ccccc2)NC(=O)c2ccccc2)cc1OCC (configuration not stated) ?
MCF10A rerep: -4%; KB-3-1 cytotox: inactive; SW480 rereplic: 0%; KB-V1 MDR tox: 9.2µM*; S-ASM inh: -6%; Giardia kill: 2

Results for COCCNC(=O)c1onc(CCl)c1C(=O)OC ?
MCF10A rerep: 8%; KB-3-1 cytotox: inactive; SW480 rereplic: inconclusive; KB-V1 MDR tox: inactive; S-ASM inh: 4%; Giardia kill: -12

What do the screens show for `COc1ccc([N+](=O)[O-])cc1NC(=O)C(C)NNC(=O)c1cccc([N+](=O)[O-])c1` (configuration not stated)?
MCF10A rerep: 11%; KB-3-1 cytotox: inactive; SW480 rereplic: -4%; KB-V1 MDR tox: 18µM*; S-ASM inh: -4%; Giardia kill: -14

What do the screens show for `Cc1ccc(C)c(OCC(=O)NC2CCCCCC2)c1`?
MCF10A rerep: inconclusive; KB-3-1 cytotox: inactive; SW480 rereplic: 0%; KB-V1 MDR tox: 13µM*; S-ASM inh: -1%; Giardia kill: -8

How did O=c1oc2ccccc2cc1-c1csc(Nc2nc3c(F)cccc3s2)n1 do in these assays?
MCF10A rerep: 5.8µM*; KB-3-1 cytotox: 16µM*; KB-V1 MDR tox: inconclusive; S-ASM inh: 28%; Giardia kill: 0

Results for CC1CCN(S(=O)(=O)c2ccc3c(c2)N(CC(=O)NC(C)C)C(=O)CO3)CC1 ?
KB-3-1 cytotox: inactive; KB-V1 MDR tox: inactive

How did O=C(CSc1nc2ncc(Br)cc2[nH]1)Nc1ccccc1-c1ccccc1 do in these assays?
MCF10A rerep: 26µM*; KB-3-1 cytotox: inactive; SW480 rereplic: 26%; KB-V1 MDR tox: inconclusive; S-ASM inh: -12%; Giardia kill: 4

What do the screens show for `c1ccc(-c2nc3cc4ccccc4cc3[nH]2)nc1`?
MCF10A rerep: 9%; KB-3-1 cytotox: inconclusive; SW480 rereplic: -1%; KB-V1 MDR tox: inconclusive; S-ASM inh: 0%; Giardia kill: inconclusive

What do the screens show for `COc1cc2c(cc1O)CC[C@@H]1[C@@H]2CC[C@]2(C)[C@@H](O)CC[C@@H]12`?
MCF10A rerep: inconclusive; KB-3-1 cytotox: 1.6µM*; SW480 rereplic: 3.3µM*; KB-V1 MDR tox: 5.8µM*; S-ASM inh: -2%; Giardia kill: 29

What do the screens show for `CC1CN(CC(O)COC(c2ccccc2)c2ccccc2)CC(C)O1` (configuration not stated)?
MCF10A rerep: inconclusive; KB-3-1 cytotox: inactive; SW480 rereplic: inconclusive; KB-V1 MDR tox: 21µM*; S-ASM inh: 5%; Giardia kill: -20
